# This excerpt belongs to a sample that is enriched for the strongest signals.
# B1: GS13971A-bth-447-22-447 (Bacteroides thetaiotaomicron) (protein)
# chain: EDVDNERSKGMFSASQSGFSTIEVYDLGPLNKIDLSIAKAGLEDTGGTVTFSVEQSLLDSLNNADGTSYQLLPPECYTIENATYSVSPGGDRRVTGGSLVYDPHKIYNLCGFDELKYVLPLRVSSTGTPMNSDRTATLYGFIVKEAIVRLASTGGDFVVEGGTTTSPMNLDTEISFENEWDLTTSFATKGADYVDNYNSANSTYYIPLPSDFYTLPDVTIAKGKTTGGSAISLLGETLPPGNYLLPVSLGGLSGQGDASINIDKETVANYFVIKQGGPINRDHWTVTANTEEKTGEVSAAYPHNGQTISLIDGEINTFWHSKWQGGEVAPPYEIILDMGKENSVSQLGLIARQNALTSMNLEIYAGDDGETWNLIGKYFFDGSIKTEQMVPVKACDARWIRIYIPTLGSGSSVGHLAEIYVYGTDK
# What was measured:
# Test in all cases: glycan array binding signal (z-score within array); higher = stronger binding
# Conditions in all cases: glycan notation: IUPAC condensed, linker removed
# [1] = molecular target: Fuc(a1-2)Gal(b1-3)GalNAc(b1-4)[Neu5Ac(a2-3)]Gal(b1-4)Glc
# Procedure, shortened: (§1)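 The binding signal is a Z-score computed within each array and averaged over linkers. Arrays of the same protein sequence at different concentrations or buffers were also averaged together. Data originate from 3228 arrays in the Consortium for Functional Glycomics database, kept only where the protein sequence was available.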
# [2] = molecular target: Fuc(a1-2)[Gal(a1-4)]Gal(b1-4)GlcNAc
# Procedure, shortened: as §1
# [3] = molecular target: Fuc(a1-2)[GalNAc(a1-3)]Gal(b1-3)GalNAc(b1-3)Gal(a1-4)Gal(b1-4)Glc
# Procedure, shortened: as §1
# [4] = molecular target: Fuc(a1-2)[GalNAc(a1-3)]Gal(b1-4)GlcNAc(b1-3)Gal(b1-4)GlcNAc
# Procedure, shortened: as §1
# [5] = molecular target: Fuc(a1-3)[Gal(b1-4)]GlcNAc
# Procedure, shortened: as §1
# [6] = molecular target: Fuc(a1-3)[Gal(b1-4)]GlcNAc(b1-6)GalNAc
# Procedure, shortened: as §1
# Fuc(a1-4)GlcNAc = molecular target: Fuc(a1-4)GlcNAc
# Procedure, shortened: as §1
# [7] = molecular target: Gal(a1-3)Gal(b1-3)GlcNAc(b1-2)Man(a1-3)[Gal(a1-3)Gal(b1-3)GlcNAc(b1-2)Man(a1-6)]Man(b1-4)GlcNAc(b1-4)GlcNAc
# Procedure, shortened: as §1
# [8] = molecular target: Gal(a1-3)Gal(b1-3)[Fuc(a1-4)]GlcNAc(b1-2)Man(a1-3)[Gal(a1-3)Gal(b1-3)[Fuc(a1-4)]GlcNAc(b1-2)Man(a1-6)]Man(b1-4)GlcNAc(b1-4)GlcNAc
# Procedure, shortened: as §1
# [9] = molecular target: Gal(a1-3)Gal(b1-4)GlcNAc(b1-2)Man(a1-3)[Gal(a1-3)Gal(b1-4)GlcNAc(b1-2)Man(a1-6)]Man(b1-4)GlcNAc(b1-4)GlcNAc
# Procedure, shortened: as §1
# [10] = molecular target: Gal(a1-3)Gal(b1-4)GlcNAc(b1-3)GalNAc
# Procedure, shortened: as §1
# [11] = molecular target: Gal(a1-3)[Gal(a1-4)]Gal(b1-4)GlcNAc
# Procedure, shortened: as §1
# [12] = molecular target: Gal(a1-4)Gal(b1-3)GlcNAc(b1-2)Man(a1-3)[Gal(a1-4)Gal(b1-3)GlcNAc(b1-2)Man(a1-6)]Man(b1-4)GlcNAc(b1-4)GlcNAc
# Procedure, shortened: as §1
# [13] = molecular target: Gal(b1-3)GlcNAc(b1-2)Man(a1-3)[GlcNAc(b1-4)][Gal(b1-3)GlcNAc(b1-2)Man(a1-6)]Man(b1-4)GlcNAc(b1-4)GlcNAc
# Procedure, shortened: as §1
# [14] = molecular target: Gal(b1-3)GlcNAc(b1-3)GalNAc
# Procedure, shortened: as §1
# [15] = molecular target: Gal(b1-3)[Fuc(a1-4)]GlcNAc(b1-3)Gal(b1-4)[Fuc(a1-3)]GlcNAc
# Procedure, shortened: as §1
# [16] = molecular target: Gal(b1-4)GlcNAc(a1-6)Gal(b1-4)GlcNAc
# Procedure, shortened: as §1
# [17] = molecular target: Gal(b1-4)GlcNAc(b1-3)Gal(b1-3)GalNAc
# Procedure, shortened: as §1
# [18] = molecular target: Gal(b1-4)GlcNAc(b1-3)Gal(b1-3)GlcNAc
# Procedure, shortened: as §1
# [19] = molecular target: Gal(b1-4)GlcNAc(b1-3)Gal(b1-4)GlcNAc
# Procedure, shortened: as §1
# [20] = molecular target: Gal(b1-4)GlcNAc(b1-3)Gal(b1-4)GlcNAc(b1-2)[Gal(b1-4)GlcNAc(b1-3)Gal(b1-4)GlcNAc(b1-6)]Man(a1-6)[Gal(b1-4)GlcNAc(b1-3)Gal(b1-4)GlcNAc(b1-2)Man(a1-3)]Man(b1-4)GlcNAc(b1-4)[Fuc(a1-6)]GlcNAc
# Procedure, shortened: as §1
# [21] = molecular target: Gal(b1-4)GlcNAc(b1-3)Gal(b1-4)GlcNAc(b1-3)Gal(b1-4)GlcNAc(b1-2)[Gal(b1-4)GlcNAc(b1-3)Gal(b1-4)GlcNAc(b1-3)Gal(b1-4)GlcNAc(b1-6)]Man(a1-6)[Gal(b1-4)GlcNAc(b1-3)Gal(b1-4)GlcNAc(b1-3)Gal(b1-4)GlcNAc(b1-2)Man(a1-3)]Man(b1-4)GlcNAc(b1-4)[Fuc(a1-6)]GlcNAc
# Procedure, shortened: as §1
# [22] = molecular target: Gal(b1-4)GlcNAc(b1-3)Gal(b1-4)GlcNAc(b1-3)Gal(b1-4)GlcNAc(b1-3)Gal(b1-4)GlcNAc(b1-2)Man(a1-3)[Gal(b1-4)GlcNAc(b1-3)Gal(b1-4)GlcNAc(b1-3)Gal(b1-4)GlcNAc(b1-3)Gal(b1-4)GlcNAc(b1-2)Man(a1-6)]Man(b1-4)GlcNAc(b1-4)[Fuc(a1-6)]GlcNAc
# Procedure, shortened: as §1
# [23] = molecular target: Gal(b1-4)GlcNAc(b1-3)Gal(b1-4)GlcNAc(b1-3)Gal(b1-4)GlcNAc(b1-3)Gal(b1-4)GlcNAc(b1-2)[Gal(b1-4)GlcNAc(b1-3)Gal(b1-4)GlcNAc(b1-3)Gal(b1-4)GlcNAc(b1-3)Gal(b1-4)GlcNAc(b1-6)]Man(a1-6)[Gal(b1-4)GlcNAc(b1-3)Gal(b1-4)GlcNAc(b1-3)Gal(b1-4)GlcNAc(b1-3)Gal(b1-4)GlcNAc(b1-2)Man(a1-3)]Man(b1-4)GlcNAc(b1-4)[Fuc(a1-6)]GlcNAc
# Procedure, shortened: as §1
# [24] = molecular target: Gal(b1-4)GlcNAc(b1-3)Gal(b1-4)GlcNAc(b1-3)Gal(b1-4)GlcNAc(b1-3)Gal(b1-4)GlcNAc(b1-3)Gal(b1-4)GlcNAc(b1-2)Man(a1-3)[Gal(b1-4)GlcNAc(b1-3)Gal(b1-4)GlcNAc(b1-3)Gal(b1-4)GlcNAc(b1-3)Gal(b1-4)GlcNAc(b1-3)Gal(b1-4)GlcNAc(b1-2)Man(a1-6)]Man(b1-4)GlcNAc(b1-4)[Fuc(a1-6)]GlcNAc
# Procedure, shortened: as §1
binder,measurement,setting,value
B1,glycan array binding signal (z-score),[1],-0.611
same,glycan array binding signal (z-score),[2],1.4
same,glycan array binding signal (z-score),[3],-0.418
same,glycan array binding signal (z-score),[4],-0.622
same,glycan array binding signal (z-score),[5],0.548
same,glycan array binding signal (z-score),[6],0.414
same,glycan array binding signal (z-score),Fuc(a1-4)GlcNAc,12.2
same,glycan array binding signal (z-score),[7],-0.916
same,glycan array binding signal (z-score),[8],0.437
same,glycan array binding signal (z-score),[9],0.313
same,glycan array binding signal (z-score),[10],0.741
same,glycan array binding signal (z-score),[11],3.1
same,glycan array binding signal (z-score),[12],0.513
same,glycan array binding signal (z-score),[13],0.373
same,glycan array binding signal (z-score),[14],0.748
same,glycan array binding signal (z-score),[15],1.09
same,glycan array binding signal (z-score),[16],0.525
same,glycan array binding signal (z-score),[17],-0.104
same,glycan array binding signal (z-score),[18],0.498
same,glycan array binding signal (z-score),[19],-1.12
same,glycan array binding signal (z-score),[20],2.62
same,glycan array binding signal (z-score),[21],0.617
same,glycan array binding signal (z-score),[22],2.21
same,glycan array binding signal (z-score),[23],2.31
same,glycan array binding signal (z-score),[24],2.91

# — the supplement of paper PMC8728848
